Some test systems named below: HCT-15 colon; HT29 colon; SNB-75 CNS; SNB-19 CNS; U251 CNS; PC-3 prostate; SK-MEL-5 melanoma; UACC-62 melanoma; LOX IMVI melanoma; SK-MEL-2 melanoma; EKVX NSCLC; SN12C renal; UO-31 renal; TK-10 renal; ACHN renal; CAKI-1 renal; A498 renal; CCRF-CEM leukemia; MOLT-4 leukemia; SK-MEL-28 melanoma.
What all share (assay): NCI-60 one-dose screen, 48 h (100 = growth as untreated, 0 = no growth, -100 = all killed)
Common to all, as to conditions: 10 µM unless noted

SMILES strings stand for the structures. Where “and” joins values, the source holds several entries; their conditions need not be identical. Equal entries are not always repeated. The panel holds about 83,000 compounds, 20% with a hit somewhere; the sample as a whole holds those more often.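 Negative percent growth values reflect cell death: -40 means 40% of the cells present at the start died, and -100 means all died.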 A number with no mark means an inactive call. Calls of active or inactive are those of the source. The calls were made as follows: active = growth percent below 10; inactive = the rest.

Take `Nc1ccc2ccc(NS(=O)(=O)N3CCCCC3)cc2c1`: the growth in the assay with HCT-15 colon was 18.6%; in the assay on HT29 colon, 4.34% (active); in the assay on SNB-75 CNS, 30.1%; with SNB-19 CNS, 40.3%; in the assay with U251 CNS it was 23.3%; in the assay with PC-3 prostate, 43.6%. Further, the growth was 25.3% with SK-MEL-5 melanoma; 16.7% with UACC-62 melanoma; 46.6% with LOX IMVI melanoma; 85.4% in the assay with SK-MEL-2 melanoma; 61.7% in the assay with EKVX NSCLC; 43.2% in the assay with SN12C renal. The growth in the assay on UO-31 renal is 64.8%; with TK-10 renal it was 47.1%; in the assay with ACHN renal, 56.7%; in the assay on CAKI-1 renal it was 43.4%; in the assay with A498 renal, 29.3%; in the assay on CCRF-CEM leukemia, 18.3%. Also, the growth in the assay on MOLT-4 leukemia is 18%.
As for `CC(=O)c1cc2ccccc2o1`, the growth is 99.6% in the assay with HCT-15 colon; 95.4% with HT29 colon; 101% with SNB-75 CNS; 108% with SNB-19 CNS; 109% with U251 CNS; 99.9% with PC-3 prostate. For the same compound, the growth in the assay with SK-MEL-5 melanoma was 101%; with UACC-62 melanoma it was 102%; with LOX IMVI melanoma, 95.3%; in the assay with SK-MEL-2 melanoma, 97.9%; in the assay with SN12C renal, 101%; in the assay with UO-31 renal, 99.6%. Also, the growth in the assay with TK-10 renal was 93.6%; in the assay on CAKI-1 renal, 99.6%; in the assay on A498 renal, 104%; with CCRF-CEM leukemia, 106%; in the assay with MOLT-4 leukemia, 99.7%.
For the compound `CC(=O)Oc1ccc(C2(c3ccc(OC(C)=O)cc3)C(=O)Nc3ccccc32)cc1`, the growth was 67.3% and 73% with HCT-15 colon; 112% and 131% in the assay with HT29 colon; 85.3% and 158% in the assay on SNB-75 CNS; 108% and 101% with SNB-19 CNS; 65.3% and 52.3% in the assay with PC-3 prostate; 96.8% and 95% in the assay on SK-MEL-5 melanoma. Besides, the growth in the assay with UACC-62 melanoma was 84.2% and 87.3%; with LOX IMVI melanoma, 53.9% and 46.7%; in the assay with SK-MEL-28 melanoma it was 99.6% and 108%; in the assay with SK-MEL-2 melanoma, 90.4% and 80.7%; with SN12C renal, 17.7% and 16%; in the assay on UO-31 renal, 81.9% and 85.4%. Further, the growth is 18.3% and 35.6% in the assay on TK-10 renal; 67.6% and 63% in the assay on ACHN renal; 68.2% and 77.4% with CAKI-1 renal; 107% and 111% in the assay on A498 renal; 97.9% and 86.7% in the assay with CCRF-CEM leukemia; 71.4% and 97.6% in the assay with MOLT-4 leukemia.
For `NC1=NC(c2ccccc2)N=C(Nc2ccccc2)N1` (centres undefined), the growth in the assay with HCT-15 colon was 102% and 98.9%; in the assay with HT29 colon, 62.4% and 60.7%; in the assay with SNB-75 CNS, 53.1% and 12.8%; in the assay with SNB-19 CNS it was 67% and 76%; in the assay with PC-3 prostate, 65.1% and 70.9%; in the assay with SK-MEL-5 melanoma, 69.6% and 35.6%. The growth in the assay with UACC-62 melanoma is 89%; in the assay with LOX IMVI melanoma it was 85.8% and 83%; in the assay with SK-MEL-28 melanoma, 87.8% and 102%; in the assay on SK-MEL-2 melanoma it was 100% and 84.3%; with EKVX NSCLC, 79.3% and 90.5%; in the assay with SN12C renal it was 98.6% and 99.1%. In addition, the growth with UO-31 renal is 105% and 89.7%; in the assay on TK-10 renal, 94% and 102%; with ACHN renal, 97.9% and 84.1%; in the assay with CAKI-1 renal it was 74.2% and 93.8%; with A498 renal, 96.3% and 110%; in the assay with CCRF-CEM leukemia, 49.6% and 95.1%. In addition, the growth in the assay on MOLT-4 leukemia was 65.7% and 71.4%.
As for `CNc1ccc(O)cc1`, the growth in the assay on HCT-15 colon was 103% and 102%; in the assay with HT29 colon it was 114% and 113%; in the assay with SNB-75 CNS, 84.1% and 66.5%; with SNB-19 CNS, 102% and 98.3%; in the assay on PC-3 prostate it was 102% and 100%; in the assay on SK-MEL-5 melanoma, 98.2% and 112%. Further, the growth with UACC-62 melanoma is 108% and 89.3%; in the assay on LOX IMVI melanoma it was 101% and 93.9%; in the assay with SK-MEL-28 melanoma it was 114% and 137%; in the assay on SK-MEL-2 melanoma, 110% and 118%; in the assay with EKVX NSCLC, 80.1%; with SN12C renal, 103%. The growth in the assay with UO-31 renal was 82.4% and 95.4%; in the assay on TK-10 renal, 144% and 121%; in the assay on ACHN renal, 92.6% and 112%; in the assay with CAKI-1 renal, 105% and 104%; in the assay on A498 renal, 90.9% and 68.1%; in the assay with CCRF-CEM leukemia, 101% and 110%. The growth in the assay on MOLT-4 leukemia was 110% and 129%.
Take `CC(C)(C)OC(=O)NCCc1ccc(N)cc1`: the growth was 111% with HCT-15 colon; 95.6% with HT29 colon; 87.6% in the assay on SNB-75 CNS; 104% in the assay with SNB-19 CNS; 89.5% in the assay with PC-3 prostate; 99.2% with SK-MEL-5 melanoma. Further, the growth in the assay with UACC-62 melanoma is 100%; in the assay on LOX IMVI melanoma, 106%; in the assay on SK-MEL-28 melanoma it was 112%; with SK-MEL-2 melanoma, 86.1%; with EKVX NSCLC, 101%; with SN12C renal it was 91.8%. Moreover, the growth in the assay on UO-31 renal is 72%; in the assay with TK-10 renal, 92.7%; in the assay with ACHN renal, 105%; with CAKI-1 renal it was 98.2%; in the assay with A498 renal, 92.5%; with CCRF-CEM leukemia it was 85.5%. In the assay with MOLT-4 leukemia, the growth was 92.8%.
For the compound `CCN(C)c1ccccc1`, the growth in the assay on HCT-15 colon was 101%; with HT29 colon, 103%; in the assay with SNB-75 CNS, 79.2%; in the assay with SNB-19 CNS, 106%; in the assay with U251 CNS, 99%; in the assay with PC-3 prostate, 95.8%. Besides, the growth is 100% in the assay with SK-MEL-5 melanoma; 103% with UACC-62 melanoma; 98.4% in the assay on LOX IMVI melanoma; 104% with SK-MEL-2 melanoma; 87.5% in the assay with EKVX NSCLC; 96.7% in the assay on SN12C renal. The growth was 72.6% with UO-31 renal; 107% with TK-10 renal; 90.8% in the assay with CAKI-1 renal; 99.6% in the assay with A498 renal; 103% in the assay on CCRF-CEM leukemia; 88.2% in the assay on MOLT-4 leukemia.

Values taken from PubChem BioAssay (NCI).
